Assay outcomes from PubChem BioAssay.
Most compounds without a hit are left out; they make up all but 3.3% or so of the library.
SMARCA2 activ: SMARCA2 function activation, primary screen; MG213 cells, MMTV-luciferase reporter, dexamethasone, overnight; activation, % at 9.1 µM; 370,000 compounds, 1% hits; in the data active means activation above about 7.8%
Jurkat NFkB inh: inhibitors of the PMA/ionomycin-induced NF-kB reporter in Jurkat cells | PMA/ionomycin-induced NF-kB luciferase reporter, luminescence | inhibition, % at 4 µM | 330,000 compounds, 0.53% hits | AID 435003; in the data active means inhibition above about 50%
esBAF inh: inhibitors of esBAF chromatin remodeling in mouse ES cells; Bmi1-luciferase knock-in reporter, 24 h; 100% = twice the neutral-well signal; reporter increase, % at 12.5 µM; 350,000 compounds, 2% hits; in the data active means activation above about 40%;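 further: a rise in the Bmi1 reporter signal indicates esBAF inhibition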
Gli-Sufu block: blocks Gli-Sufu signaling in a luciferase reporter. Sufu-KO-LIGHT fibroblasts, Gli luciferase reporter luminescence. inhibition, % at 5 µM. 340,000 compounds, 0.74% hits;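 active means inhibition above about 55%, limit read from the data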
697 NFkB inh: lowers PMA/ionomycin-induced NF-kB signal in 697 B cells | 697 B-cell NF-kB luciferase reporter, 16 h | inhibition, % at 4 µM | 330,000 compounds, 0.33% hits | AID 435022; in the data active means inhibition above about 35%
Jurkat NFkB conf: inhibitors of the PMA/ionomycin-induced NF-kB reporter in Jurkat cells, retest; shares compounds with Jurkat NFkB inh; inhibition, % at 4 µM; 2,700 compounds, 27% hits; Jurkat NF-kB luciferase, 16 h;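 active means inhibition reaching about 45% at 4 µM in either replicate, limit read from the data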
A number is an active result; n = inactive; x = no result given.

SMILES	SMARCA2 activ	Jurkat NFkB inh	esBAF inh	Gli-Sufu block	697 NFkB inh	Jurkat NFkB conf
CN(C)CCCNc1cc(O)c2ncccc2c1	n	55.5	n	n	n	n
S=c1nc(Cc2ccccc2)[nH]c2ccccc12	n	n	n	n	n	x
Cc1ccc(N(C)S(=O)(=O)c2ccc(-c3cnc(C4CC4)o3)cc2)cc1	n	51.9	n	n	n	52.4
Cc1ccc(C2=NN(S(C)(=O)=O)C(c3cccs3)C2)cc1 (stereo not given)	n	n	x	n	n	x
CC(C)(C)c1cc(NC(=O)c2cccs2)no1	n	n	n	n	n	n
CCc1nc(SCC(=O)Nc2cc(C)on2)c2c(C)c(C)sc2n1	n	n	n	n	n	x
COc1ccc(C(=O)N2CCN(C(=O)c3cc(OC)c(OC)c(OC)c3)CC2)cc1	n	n	n	n	n	x
COc1cc(/C=N/Nc2nc3ccccc3[nH]2)cc(OC)c1O	n	n	x	n	n	x
O=C(Nc1ccc(S(=O)(=O)N2CCCCC2)cc1)c1ccc(CN2CCOCC2)cc1	x	62	n	n	n	61
CCCOCCOC(=O)c1[nH]c2c(c1C)C(=O)CC(c1cc(OC)ccc1OC)C2 (stereo not given)	n	71.7	n	n	n	n
COc1ccc2c(c1)CC/C(=C/c1cc(OC)c(OC)c(OC)c1)C2=O	n	n	n	n	n	x
COc1cc(C(=O)N2CCN(c3cccc(C)c3C)CC2)cc(OC)c1OC	n	63	n	n	n	n
O=C(Nc1nc(-c2ccccn2)cs1)c1ccc(Cl)s1	n	65.0	n	75.8	n	n
C[C@H](O)C#Cc1cnc2c(c1)C(=O)N([C@@H](C)CO)C[C@@H](C)[C@@H](CN(C)CC1CCOCC1)O2	x	x	n	x	x	x
COc1ccc(NC(=O)N(C)C[C@@H]2Oc3ccc(NC(=O)c4ccncc4)cc3CC(=O)N([C@H](C)CO)C[C@@H]2C)cc1	x	x	n	x	x	x
C=C(C)COc1ccc(-c2n[nH]c(C)c2-c2ccc(OC)c(OC)c2)c(O)c1	n	67	n	n	n	50
CCCC(=O)Nc1nc2ccc(NC(=O)c3ccccc3F)cc2s1	n	60	n	n	n	n
O=C(Nc1ccc(Br)cc1)c1cc(-c2ccncc2)nc2ccccc12	n	57	n	n	n	n
COc1ccc(CCN2CC(C(=O)N(C)CCOc3ccccc3)CCC2=O)cc1 (stereo not given)	n	n	n	n	n	x
CCOc1ccc(Br)cc1/C(C)=N\NC1=NCCN1	n	70.3	x	n	n	n
CCc1ccc(NC(=O)c2noc3c2CCCCC3)cc1	n	n	n	n	n	n
C[C@@H]1CCCCO[C@H](CN(C)S(=O)(=O)c2cn(C)cn2)[C@H](C)CN([C@@H](C)CO)C(=O)c2cc(NC(=O)CCC(F)(F)F)ccc2O1	x	x	n	x	x	x
CC(=O)O[C@H]1C(=O)[C@]2(C)[C@H]([C@H](OC(=O)c3ccccc3)[C@]3(O)C[C@H](OC(=O)[C@H](O)[C@@H](NC(=O)c4ccccc4)c4ccccc4)C(C)=C1C3(C)C)[C@]1(OC(C)=O)CO[C@@H]1C[C@@H]2O	n	71	n	n	n	65
O=C(Nc1cccc(-c2nn[nH]n2)c1)c1cccs1	n	n	n	n	n	x
O=S(=O)(C/C(=C/CO)S(=O)(=O)c1ccccc1)c1ccccc1	n	72	n	n	n	58
SMILES	SMARCA2 activ	Jurkat NFkB inh	esBAF inh	Gli-Sufu block	697 NFkB inh	Jurkat NFkB conf
C[C@H](CO)N1C[C@H](C)[C@H](CN(C)Cc2ccccc2)OCCCC[C@H](C)Oc2ccc(NC(=O)Nc3ccc(F)cc3)cc2C1=O	x	x	n	x	x	x
CO[C@@H]1CN(C)C(=O)c2cc(NC(=O)C3CCOCC3)ccc2OC[C@@H](C)N(C(C)=O)C[C@@H]1C	x	x	n	x	x	x
CCOC(=O)c1ccc(Nc2c(CC)c(C)nc3ncnn23)cc1	n	n	n	n	n	x
S=c1[nH]nc(CSCCOc2ccccc2)o1	n	n	x	n	n	x
CN1/C(=C/C(=O)c2nc(S(C)(=O)=O)ncc2Cl)C(C)(C)c2ccccc21	x	57	x	n	n	n
O=C(c1nnsc1S(=O)c1ccc(Cl)cc1)N1CCOCC1 (stereo not given)	n	70.1	n	n	n	n
O=C(Cc1c(F)cccc1Cl)NCC(=O)OCc1ccccc1	n	n	x	n	n	x
COc1ccc(-n2nc(C(=O)NCC(=O)Nc3cc(OC)c(OC)c(OC)c3)c3ccccc3c2=O)cc1OC	n	57	n	n	n	n
CN1c2ccc(C#Cc3cccnc3)cc2[C@H]2[C@H](CCN2S(=O)(=O)c2cccc(F)c2)[C@H]1CO	x	x	n	x	x	x
Cc1ccc(OCc2cc(C(=O)NCC3COCCO3)no2)cc1C (stereo not given)	n	n	x	n	n	x
COc1ccccc1NC(=O)CSc1nnc(-c2ccc(C)cc2)o1	n	n	n	n	n	n
